Laboratory results from PMC7862700, “An all-to-all approach to the identification of sequence-specific readers for epigenetic DNA modifications on cytosine”.

How the values were obtained:
Assay in all cases: DAPPL (digital affinity profiling via proximity ligation, sequencing); 10 mM Tris-HCl pH 7.5, 50 mM NaCl, 1 mM DTT, 4% glycerol, room temperature, 30 min; GST-TFs on glutathione beads, 16-mer random dsDNA library, 0.1% formaldehyde crosslink after washing; high values mean tight binding
FEV = target: T1, FEV (Homo sapiens, UniProt Q99581 1-238); conditions: protein: recombinant; tags: N-terminal GST; dsDNA, one strand shown
T1 sequence: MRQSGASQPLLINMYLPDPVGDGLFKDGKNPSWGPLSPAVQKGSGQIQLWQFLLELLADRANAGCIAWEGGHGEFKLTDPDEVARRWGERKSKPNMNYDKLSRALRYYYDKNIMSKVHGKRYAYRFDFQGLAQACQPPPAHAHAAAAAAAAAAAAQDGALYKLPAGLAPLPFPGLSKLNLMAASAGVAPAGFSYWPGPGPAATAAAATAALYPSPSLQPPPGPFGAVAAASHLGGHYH
Outline: (§1)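 Binding signal is given per hexamer as its read frequency for a factor divided by its frequency in the tag-only sample. GST-fused human transcription factors were expressed in yeast, captured on glutathione beads, barcoded with DNA and pooled with that sample, then incubated with 200 nmole of a 16-mer random double-stranded DNA library in Tris/NaCl/DTT/glycerol buffer for 30 min at room temperature. The pools were then washed, crosslinked, proximity-ligated, amplified by PCR and sequenced on an Illumina NextSeq500.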

ETV5 = ETV5 (Homo sapiens, UniProt P41161 1-510); conditions: protein: recombinant; tags: N-terminal GST; dsDNA, one strand shown
Sequence of ETV5 (P41161 whole entry): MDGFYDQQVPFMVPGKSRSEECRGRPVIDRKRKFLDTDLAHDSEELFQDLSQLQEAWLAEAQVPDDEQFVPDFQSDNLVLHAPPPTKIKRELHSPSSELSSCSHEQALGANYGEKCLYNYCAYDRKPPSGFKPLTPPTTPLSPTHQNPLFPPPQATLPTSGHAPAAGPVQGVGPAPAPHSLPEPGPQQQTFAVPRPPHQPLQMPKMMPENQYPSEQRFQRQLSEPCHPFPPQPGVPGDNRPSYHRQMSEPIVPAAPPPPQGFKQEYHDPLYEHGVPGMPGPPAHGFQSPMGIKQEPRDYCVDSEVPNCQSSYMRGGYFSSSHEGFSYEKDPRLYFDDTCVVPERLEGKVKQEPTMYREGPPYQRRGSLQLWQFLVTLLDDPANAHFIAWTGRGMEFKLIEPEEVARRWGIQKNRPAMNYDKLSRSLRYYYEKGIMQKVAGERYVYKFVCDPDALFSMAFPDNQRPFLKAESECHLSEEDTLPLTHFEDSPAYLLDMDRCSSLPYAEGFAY
Outline: as §1

HSF1 = HSF1 (Homo sapiens, UniProt Q00613 1-529); conditions: protein: recombinant; tags: N-terminal GST; chain copies: 3; dsDNA, one strand shown
Sequence of HSF1 (Q00613 whole entry): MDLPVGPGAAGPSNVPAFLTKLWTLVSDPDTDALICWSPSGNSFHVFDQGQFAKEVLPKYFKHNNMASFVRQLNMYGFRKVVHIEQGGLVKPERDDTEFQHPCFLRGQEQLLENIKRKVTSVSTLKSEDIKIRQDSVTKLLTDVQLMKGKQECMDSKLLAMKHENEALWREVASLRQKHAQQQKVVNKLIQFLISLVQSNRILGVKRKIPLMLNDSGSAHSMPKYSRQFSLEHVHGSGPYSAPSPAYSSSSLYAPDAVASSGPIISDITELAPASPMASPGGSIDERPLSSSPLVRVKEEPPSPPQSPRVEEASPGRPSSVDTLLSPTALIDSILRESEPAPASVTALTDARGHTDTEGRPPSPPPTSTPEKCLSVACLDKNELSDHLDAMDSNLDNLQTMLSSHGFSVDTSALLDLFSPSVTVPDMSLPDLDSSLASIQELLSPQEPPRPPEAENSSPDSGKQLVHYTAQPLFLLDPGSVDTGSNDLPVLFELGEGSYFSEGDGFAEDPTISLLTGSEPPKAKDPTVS
Outline: as §1

SPIC = target: T2, SPIC (Homo sapiens, UniProt Q8N5J4 1-248); conditions: protein: recombinant; tags: N-terminal GST; dsDNA, one strand shown
T2 sequence: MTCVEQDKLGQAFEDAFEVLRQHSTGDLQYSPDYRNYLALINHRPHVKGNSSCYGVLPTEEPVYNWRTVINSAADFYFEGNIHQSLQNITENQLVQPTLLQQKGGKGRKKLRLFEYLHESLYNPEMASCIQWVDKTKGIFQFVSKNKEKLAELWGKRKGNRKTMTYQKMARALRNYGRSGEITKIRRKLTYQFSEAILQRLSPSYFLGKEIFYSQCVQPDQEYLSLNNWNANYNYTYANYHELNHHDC
Outline: as §1

ELF4 = ELF4 (Homo sapiens, UniProt Q99607 1-663); conditions: protein: recombinant; tags: N-terminal GST; dsDNA, one strand shown
Sequence of ELF4 (Q99607 whole entry): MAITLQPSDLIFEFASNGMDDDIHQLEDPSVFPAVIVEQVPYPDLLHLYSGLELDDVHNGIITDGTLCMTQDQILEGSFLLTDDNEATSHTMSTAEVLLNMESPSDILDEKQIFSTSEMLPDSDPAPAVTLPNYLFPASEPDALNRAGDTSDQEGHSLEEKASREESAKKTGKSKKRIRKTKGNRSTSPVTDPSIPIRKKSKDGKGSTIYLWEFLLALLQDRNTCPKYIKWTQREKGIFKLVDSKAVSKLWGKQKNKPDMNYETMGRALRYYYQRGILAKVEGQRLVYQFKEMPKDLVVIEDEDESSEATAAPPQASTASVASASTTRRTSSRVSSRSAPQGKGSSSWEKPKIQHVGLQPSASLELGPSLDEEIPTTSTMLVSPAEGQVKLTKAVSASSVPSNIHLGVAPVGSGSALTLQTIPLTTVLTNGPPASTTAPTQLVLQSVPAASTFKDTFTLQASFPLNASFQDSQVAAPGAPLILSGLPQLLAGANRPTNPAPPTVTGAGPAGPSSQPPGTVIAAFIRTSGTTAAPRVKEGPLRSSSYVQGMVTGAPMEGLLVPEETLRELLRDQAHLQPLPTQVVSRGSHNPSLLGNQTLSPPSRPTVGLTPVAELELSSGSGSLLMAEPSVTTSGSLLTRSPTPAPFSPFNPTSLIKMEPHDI
Outline: as §1

ELK4 = target: T3, ELK4 (Homo sapiens, UniProt P28324-2 1-405); conditions: protein: recombinant; tags: N-terminal GST; dsDNA, one strand shown
T3 sequence: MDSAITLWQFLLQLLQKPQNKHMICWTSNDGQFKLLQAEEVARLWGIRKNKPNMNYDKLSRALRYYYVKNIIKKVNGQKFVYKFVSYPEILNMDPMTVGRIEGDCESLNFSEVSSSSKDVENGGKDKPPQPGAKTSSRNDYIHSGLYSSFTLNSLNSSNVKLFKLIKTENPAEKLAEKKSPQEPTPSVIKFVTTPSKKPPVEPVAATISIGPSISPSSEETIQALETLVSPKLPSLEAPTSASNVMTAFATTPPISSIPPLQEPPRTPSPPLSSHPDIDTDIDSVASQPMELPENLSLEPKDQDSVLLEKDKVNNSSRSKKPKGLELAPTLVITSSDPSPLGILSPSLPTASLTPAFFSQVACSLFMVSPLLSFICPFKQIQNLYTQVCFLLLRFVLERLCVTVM
Outline: as §1

ETV2 = target: T4, ETV2 (Homo sapiens, UniProt O00321 1-342); conditions: protein: recombinant; tags: N-terminal GST; dsDNA, one strand shown
T4 sequence: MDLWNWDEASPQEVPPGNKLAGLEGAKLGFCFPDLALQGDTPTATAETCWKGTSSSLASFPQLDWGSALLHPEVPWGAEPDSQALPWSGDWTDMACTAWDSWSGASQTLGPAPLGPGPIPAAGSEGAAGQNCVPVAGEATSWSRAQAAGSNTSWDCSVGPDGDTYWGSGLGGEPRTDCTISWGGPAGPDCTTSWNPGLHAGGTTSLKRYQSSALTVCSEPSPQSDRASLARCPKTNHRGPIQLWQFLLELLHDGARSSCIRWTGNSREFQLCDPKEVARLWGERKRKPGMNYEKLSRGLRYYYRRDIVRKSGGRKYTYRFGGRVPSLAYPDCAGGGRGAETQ
Outline: as §1

ELF3 = target: T5, ELF3 (Homo sapiens, UniProt P78545 1-371); conditions: protein: recombinant; tags: N-terminal GST; dsDNA, one strand shown
T5 sequence: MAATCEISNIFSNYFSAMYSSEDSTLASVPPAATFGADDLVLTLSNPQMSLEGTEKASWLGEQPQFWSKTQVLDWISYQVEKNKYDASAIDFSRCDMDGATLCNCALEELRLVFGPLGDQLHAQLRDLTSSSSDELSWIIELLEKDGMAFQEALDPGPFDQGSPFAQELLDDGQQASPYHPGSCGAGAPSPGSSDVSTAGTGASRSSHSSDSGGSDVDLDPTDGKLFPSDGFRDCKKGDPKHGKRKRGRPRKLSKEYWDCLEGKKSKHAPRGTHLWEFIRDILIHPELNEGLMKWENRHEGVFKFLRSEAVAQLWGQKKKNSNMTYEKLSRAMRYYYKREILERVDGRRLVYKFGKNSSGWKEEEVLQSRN
Outline: as §1

CRX = CRX (Homo sapiens, UniProt O43186 1-299); conditions: protein: recombinant; tags: N-terminal GST; dsDNA, one strand shown
Sequence of CRX (O43186 whole entry): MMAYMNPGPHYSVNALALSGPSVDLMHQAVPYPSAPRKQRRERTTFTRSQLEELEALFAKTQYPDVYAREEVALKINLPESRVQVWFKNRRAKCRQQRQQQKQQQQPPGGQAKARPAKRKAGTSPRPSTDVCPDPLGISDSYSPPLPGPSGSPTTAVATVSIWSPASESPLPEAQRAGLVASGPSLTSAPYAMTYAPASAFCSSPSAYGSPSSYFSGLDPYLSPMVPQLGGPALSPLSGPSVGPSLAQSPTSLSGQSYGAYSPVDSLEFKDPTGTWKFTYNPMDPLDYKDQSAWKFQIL
Outline: as §1

ETV1 = ETV1 (Homo sapiens, UniProt P50549 1-477); conditions: protein: recombinant; tags: N-terminal GST; dsDNA, one strand shown
Sequence of ETV1 (P50549 whole entry): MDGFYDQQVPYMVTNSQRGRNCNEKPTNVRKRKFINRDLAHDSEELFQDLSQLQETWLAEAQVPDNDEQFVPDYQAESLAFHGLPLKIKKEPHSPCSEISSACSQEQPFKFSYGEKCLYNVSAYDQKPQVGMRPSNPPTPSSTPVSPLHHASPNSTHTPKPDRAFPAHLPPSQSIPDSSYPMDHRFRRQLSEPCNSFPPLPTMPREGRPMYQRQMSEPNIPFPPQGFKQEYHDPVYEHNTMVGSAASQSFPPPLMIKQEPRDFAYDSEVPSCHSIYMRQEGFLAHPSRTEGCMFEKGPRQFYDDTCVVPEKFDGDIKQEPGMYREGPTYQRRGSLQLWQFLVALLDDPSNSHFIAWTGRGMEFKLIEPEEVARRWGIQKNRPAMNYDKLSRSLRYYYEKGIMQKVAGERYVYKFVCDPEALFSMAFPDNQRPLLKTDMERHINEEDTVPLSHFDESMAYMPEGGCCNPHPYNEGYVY
Outline: as §1

ERF = target: T6, ERF (Homo sapiens, UniProt P50548 1-548); conditions: protein: recombinant; tags: N-terminal GST; dsDNA, one strand shown
T6 sequence: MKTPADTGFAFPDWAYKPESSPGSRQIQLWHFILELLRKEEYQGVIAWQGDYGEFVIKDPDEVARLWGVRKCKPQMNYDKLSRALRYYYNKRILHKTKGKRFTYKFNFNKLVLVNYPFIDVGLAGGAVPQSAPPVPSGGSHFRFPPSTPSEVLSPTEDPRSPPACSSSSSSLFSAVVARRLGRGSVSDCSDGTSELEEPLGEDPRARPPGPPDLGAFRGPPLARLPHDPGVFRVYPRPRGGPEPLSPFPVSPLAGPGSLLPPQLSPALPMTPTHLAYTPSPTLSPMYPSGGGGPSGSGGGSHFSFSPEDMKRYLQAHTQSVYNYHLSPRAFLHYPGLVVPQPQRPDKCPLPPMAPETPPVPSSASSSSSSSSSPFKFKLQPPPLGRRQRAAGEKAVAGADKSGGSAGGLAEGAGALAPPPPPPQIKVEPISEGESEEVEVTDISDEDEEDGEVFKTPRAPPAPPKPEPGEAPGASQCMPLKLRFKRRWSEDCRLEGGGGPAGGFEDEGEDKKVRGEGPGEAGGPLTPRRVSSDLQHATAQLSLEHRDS
Outline: as §1

ETV3L = target: T7, ETV3L (Homo sapiens, UniProt Q6ZN32 1-361); conditions: protein: recombinant; tags: N-terminal GST; dsDNA, one strand shown
T7 sequence: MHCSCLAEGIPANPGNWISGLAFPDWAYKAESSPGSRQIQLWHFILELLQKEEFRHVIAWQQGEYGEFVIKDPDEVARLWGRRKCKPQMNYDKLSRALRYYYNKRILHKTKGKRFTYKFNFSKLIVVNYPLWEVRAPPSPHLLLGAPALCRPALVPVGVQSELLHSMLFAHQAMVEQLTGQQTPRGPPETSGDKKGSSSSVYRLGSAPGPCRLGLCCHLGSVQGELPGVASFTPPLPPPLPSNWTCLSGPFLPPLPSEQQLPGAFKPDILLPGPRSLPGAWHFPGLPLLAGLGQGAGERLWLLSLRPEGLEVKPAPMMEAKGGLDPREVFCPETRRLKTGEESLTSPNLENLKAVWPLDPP
Outline: as §1

ETS2 = target: T8, ETS2 (Homo sapiens, UniProt P15036 1-469); conditions: protein: recombinant; tags: N-terminal GST; dsDNA, one strand shown
T8 sequence: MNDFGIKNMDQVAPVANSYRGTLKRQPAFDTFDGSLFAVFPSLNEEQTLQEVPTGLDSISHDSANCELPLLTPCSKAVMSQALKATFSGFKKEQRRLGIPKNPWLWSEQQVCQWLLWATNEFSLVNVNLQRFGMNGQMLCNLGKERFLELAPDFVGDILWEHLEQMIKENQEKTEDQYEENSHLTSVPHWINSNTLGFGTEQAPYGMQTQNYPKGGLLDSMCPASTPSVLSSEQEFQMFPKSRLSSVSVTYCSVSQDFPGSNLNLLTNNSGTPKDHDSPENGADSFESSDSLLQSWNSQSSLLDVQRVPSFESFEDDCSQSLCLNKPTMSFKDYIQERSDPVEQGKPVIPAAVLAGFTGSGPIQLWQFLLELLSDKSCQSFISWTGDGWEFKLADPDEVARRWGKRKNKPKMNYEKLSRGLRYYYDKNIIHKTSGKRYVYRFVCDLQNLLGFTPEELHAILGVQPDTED
Outline: as §1

SPDEF = target: T9, SPDEF (Homo sapiens, UniProt O95238 1-335); conditions: protein: recombinant; tags: N-terminal GST; dsDNA, one strand shown
T9 sequence: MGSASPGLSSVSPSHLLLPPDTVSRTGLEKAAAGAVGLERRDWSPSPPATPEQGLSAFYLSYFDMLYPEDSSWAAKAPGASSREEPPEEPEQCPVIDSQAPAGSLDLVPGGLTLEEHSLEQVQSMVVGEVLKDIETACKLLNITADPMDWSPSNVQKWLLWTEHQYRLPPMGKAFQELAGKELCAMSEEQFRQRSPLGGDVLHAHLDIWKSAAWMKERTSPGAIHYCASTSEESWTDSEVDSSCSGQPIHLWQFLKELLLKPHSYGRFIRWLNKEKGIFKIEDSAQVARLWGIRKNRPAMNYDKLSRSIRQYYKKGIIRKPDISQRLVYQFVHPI
Outline: as §1

ETV7 = target: T10, ETV7 (Homo sapiens, UniProt Q9Y603 1-341); conditions: protein: recombinant; tags: N-terminal GST; dsDNA, one strand shown
T10 sequence: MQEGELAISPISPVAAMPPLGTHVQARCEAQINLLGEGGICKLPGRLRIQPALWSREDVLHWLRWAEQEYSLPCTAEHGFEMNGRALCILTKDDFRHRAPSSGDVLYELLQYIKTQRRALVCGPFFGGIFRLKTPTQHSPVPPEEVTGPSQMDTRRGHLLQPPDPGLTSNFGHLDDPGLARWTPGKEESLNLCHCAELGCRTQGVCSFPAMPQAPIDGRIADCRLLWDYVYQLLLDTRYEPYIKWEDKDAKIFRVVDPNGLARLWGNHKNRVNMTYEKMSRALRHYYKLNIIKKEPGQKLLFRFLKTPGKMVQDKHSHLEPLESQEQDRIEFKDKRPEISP
Outline: as §1

ELF5 = target: T11, ELF5 (Homo sapiens, UniProt Q9UKW6-2 1-255); conditions: protein: recombinant; tags: N-terminal GST; dsDNA, one strand shown
T11 sequence: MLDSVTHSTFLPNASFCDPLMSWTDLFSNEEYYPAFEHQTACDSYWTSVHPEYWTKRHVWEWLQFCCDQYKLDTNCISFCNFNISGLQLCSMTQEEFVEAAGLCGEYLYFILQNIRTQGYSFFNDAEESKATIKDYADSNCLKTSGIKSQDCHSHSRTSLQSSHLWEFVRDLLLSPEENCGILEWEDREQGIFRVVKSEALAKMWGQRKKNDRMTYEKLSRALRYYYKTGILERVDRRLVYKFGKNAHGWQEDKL
Outline: as §1

ETV3 = target: T12, ETV3 (Homo sapiens, UniProt P41162-2 1-143); conditions: protein: recombinant; tags: N-terminal GST; dsDNA, one strand shown
T12 sequence: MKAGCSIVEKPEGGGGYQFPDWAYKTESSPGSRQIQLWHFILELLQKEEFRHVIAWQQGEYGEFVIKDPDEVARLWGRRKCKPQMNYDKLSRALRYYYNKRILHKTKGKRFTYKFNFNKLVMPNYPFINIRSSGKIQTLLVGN
Outline: as §1

ETV6 = ETV6 (Homo sapiens, UniProt P41212 1-452); conditions: protein: recombinant; tags: N-terminal GST; dsDNA, one strand shown
Sequence of ETV6 (P41212 whole entry): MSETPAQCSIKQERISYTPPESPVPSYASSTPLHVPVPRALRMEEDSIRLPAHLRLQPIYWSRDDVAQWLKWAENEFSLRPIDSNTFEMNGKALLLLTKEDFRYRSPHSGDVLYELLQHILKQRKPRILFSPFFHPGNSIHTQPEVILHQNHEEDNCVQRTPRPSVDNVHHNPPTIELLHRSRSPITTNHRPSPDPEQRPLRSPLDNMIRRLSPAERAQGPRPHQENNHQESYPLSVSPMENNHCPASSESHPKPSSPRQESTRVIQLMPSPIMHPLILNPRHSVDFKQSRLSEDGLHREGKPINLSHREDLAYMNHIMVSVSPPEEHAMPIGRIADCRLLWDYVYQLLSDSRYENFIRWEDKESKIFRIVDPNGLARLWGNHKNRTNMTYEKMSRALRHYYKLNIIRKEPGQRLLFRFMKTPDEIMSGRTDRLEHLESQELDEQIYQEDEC
Outline: as §1

Sequence: TTATTC
- binding signal (FEV): 1.39 fold enrichment (6-mer frequency, TF over GST control)
- binding signal (ETV5): 1.33 fold enrichment (6-mer frequency, TF over GST control)
- binding signal (HSF1): 2.13 fold enrichment (6-mer frequency, TF over GST control)
- binding signal (SPIC): 1.45 fold enrichment (6-mer frequency, TF over GST control)
- binding signal (ELF4): 1.41 fold enrichment (6-mer frequency, TF over GST control)
- binding signal (ELK4): 1.31 fold enrichment (6-mer frequency, TF over GST control)
- binding signal (ETV2): 1.54 fold enrichment (6-mer frequency, TF over GST control)
- binding signal (ELF3): 1.24 fold enrichment (6-mer frequency, TF over GST control)
- binding signal (CRX): 2.37 fold enrichment (6-mer frequency, TF over GST control)
- binding signal (ETV1): 1.36 fold enrichment (6-mer frequency, TF over GST control)
- binding signal (ERF): 1.45 fold enrichment (6-mer frequency, TF over GST control)
- binding signal (ETV3L): 1.47 fold enrichment (6-mer frequency, TF over GST control)
- binding signal (ETS2): 1.37 fold enrichment (6-mer frequency, TF over GST control)
- binding signal (SPDEF): 1.41 fold enrichment (6-mer frequency, TF over GST control)
- binding signal (ETV7): 1.43 fold enrichment (6-mer frequency, TF over GST control)
- binding signal (ELF5): 1.34 fold enrichment (6-mer frequency, TF over GST control)
- binding signal (ETV3): 1.29 fold enrichment (6-mer frequency, TF over GST control)
- binding signal (ETV6): 1.32 fold enrichment (6-mer frequency, TF over GST control)
